# High-throughput results: PubChem, several laboratories
# Compounds with a hit are over-represented: about 6.7% of the library has one in this group of screens.
# Anthrax LF prot = anthrax lethal factor protease inhibition; P15917; inhibition, % at 10 µM; multiplex microsphere protease cleavage assay, LF; AID 588501; 0.12% of 360,000 active; also: plate controls were buffer without enzyme for full effect and enzyme alone for no effect
# GDH-TPI counter = GDH-TPI coupled enzyme inhibition counter-screen; AID 588335; inhibition, % at 4.8 µM; 1.2% of 360,000 active; GDH-TPI coupled enzyme counterscreen, NADH absorbance; in the data active = inhibition above about 30%;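 also: 0% = DMSO wells and 100% = wells lacking the enzyme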
# Mtb FBA inh = Mtb fructose-bisphosphate aldolase inhibition; purified M. tuberculosis FBA, fluorescence read-out; AID 588726; P9WQA3; 2.3% of 360,000 active; inhibition, % at 1 µM; in the data active = inhibition above about 27%;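 also: 0% = vehicle and 100% = reference inhibitor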
# Target sequence (P9WQA3 whole entry, looked up): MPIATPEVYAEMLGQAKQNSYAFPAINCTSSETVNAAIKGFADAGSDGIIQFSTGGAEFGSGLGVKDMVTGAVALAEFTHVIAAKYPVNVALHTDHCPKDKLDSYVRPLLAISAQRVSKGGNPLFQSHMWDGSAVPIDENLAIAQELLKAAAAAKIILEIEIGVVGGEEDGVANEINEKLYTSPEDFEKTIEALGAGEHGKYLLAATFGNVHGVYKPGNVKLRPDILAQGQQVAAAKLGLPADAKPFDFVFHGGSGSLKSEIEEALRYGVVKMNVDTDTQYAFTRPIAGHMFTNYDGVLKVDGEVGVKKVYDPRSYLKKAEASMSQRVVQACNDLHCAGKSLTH
# BoNT A protease = inhibitors of Botulinum neurotoxin A light chain protease | inhibition, % at 10 µM | 0.17% of 360,000 active | multiplex microsphere protease substrate cleavage, flow cytometry; also: plate controls were buffer without enzyme for full effect and enzyme alone for no effect
# BoNT-F LC inh = BoNT F light chain protease inhibition | Multiplex microsphere protease cleavage assay, flow cytometry | inhibition, % at 10 µM | 0.22% of 360,000 active | AID 588497; in the data active = inhibition above about 35%, passing the limit was not always enough; inconclusive = no clear call, values can overlap the other calls; also: plate controls were buffer without enzyme for full effect and enzyme alone for no effect
# Autofluor counter = counter-screen for toxin protease inhibitors: compound fluorescence | compound autofluorescence counterscreen, microsphere flow cytometry; hits give high values | fluorescence intensity (concentration not given with the values) | 3.1% of 360,000 active | AID 624483; in the data active = fluorescence intensity above about 16000; inconclusive = no clear call, values can overlap the other calls
# BoNT-A LC CP1 = inhibitors of Botulinum neurotoxin A light chain protease; shares compounds with BoNT-F LC inh; multiplex microsphere protease assay, flow cytometry; inhibition, % at 10 µM; 3% of 720 active; AID 602139; in the data active = inhibition above about 32%
# BoNTF LC inh 1 = BoNT/F light chain protease inhibition; shares compounds with BoNT-F LC inh; multiplex microsphere protease cleavage assay, flow cytometry; inhibition, % at 10 µM; 720 tested, under 10 active; call rule not given here
# Anthrax LF CP1 = inhibitors of Bacillus anthracis lethal factor protease; AID 602142; inhibition, % at 10 µM; shares compounds with BoNT-F LC inh; 720 tested, under 10 active; multiplex microsphere protease cleavage assay, LF; call rule not given here
# The depositor's hits bear a star; ? = inconclusive; nt = no result shown. Rule as the data show it, unless noted: active = inhibition above about 30%; inconclusive = no clear call, values can overlap the other calls; inactive = below that.
SMILES,Anthrax LF prot,GDH-TPI counter,Mtb FBA inh,BoNT A protease,BoNT-F LC inh,Autofluor counter,BoNT-A LC CP1,BoNTF LC inh 1,Anthrax LF CP1
COc1cccc(C(=O)O/N=C(\N)c2ccc(C)cc2)c1,5,5,0,-1,-21,3322,nt,nt,nt
COc1cc(CC(NC(C)=O)C(=O)NC2CCN(C(=O)c3ccc(C)cc3)CC2)cc(OC)c1 (stereo unspecified),5,3,0,0,43*,2861,-1,-5,0
CCc1ccc(-c2cc(C)no2)cc1S(=O)(=O)Nc1cccc(CN2CCCC2)c1,0,8,2,5,13,5655,nt,nt,nt
Cc1ccc(-c2csc3nc4c5ccccc5c(NCCCN(C)C)nn4c(=O)c23)cc1,13,4,19,36*,-2,5593,11,-12,4
Cc1c(Cc2c(C)n(C)n(-c3ccccc3)c2=O)c(=O)n(-c2ccccc2)n1C,-2,9,1,0,1,1991,nt,nt,nt
Cc1c(C(=O)Nc2ccccc2[N+](=O)[O-])csc1-c1ccccc1,-1,12,-1,5,39*,2581,-1,-6,-2
Oc1[nH]c(N=C2N=c3ccccc3=N2)c2ccccc12,-4,28,5,13,111*,3598,7,32*,9
CCOC(=O)NCc1ccc2c(c1)cc(C)n2C,42*,13,0,41*,22,13397,0,-8,-1
O=C(Nc1nnc(SCc2cccc(F)c2)s1)c1ccco1,1,0,3,0,0,4075,nt,nt,nt
CSc1ncc(Cl)c(C(=O)Nc2ccccc2C)n1,30*,4,3,1,-12,3352,0,-5,-2
COc1cccc(-n2c(SCC(=O)N3CCOCC3)nnc2-c2c[nH]c3ccccc23)c1,6,11,5,0,2,4861,nt,nt,nt
Cc1c(NC(=O)CSc2nnnn2C)c(=O)n(-c2ccccc2)n1C,3,6,4,1,-2,5702,nt,nt,nt
O=C1CCCC(O)=C1C1NCCc2ccccc21 (stereo unspecified),0,-1,-2,-1,0,2881,nt,nt,nt
Cc1ccc(S(=O)(=O)O/N=C2\CCCc3ccccc32)cc1,-1,-6,0,0,-4,2791,nt,nt,nt
COc1ccc(C2CC(c3ccc(F)cc3)n3nc(NC(=O)c4ccco4)nc3N2)cc1 (stereo unspecified),-9,-2,-1,-1,-4,6286,-2,-12,-5
CCCCc1cc(=O)oc2cc(OCC(=O)NC3CCN(Cc4ccccc4)CC3)ccc12,-5,11,1,-2,-13,4781,nt,nt,nt
O=C(COC(=O)c1cccnc1)c1ccc(Cl)c(Cl)c1,-1,0,0,-1,-1,3431,nt,nt,nt
Cc1c(OCC(=O)N2CCC(C(N)=O)CC2)ccc2c3c(c(=O)oc12)CCCC3,0,10,18,0,-3,5242,nt,nt,nt
Cc1ccc2cc(C#N)c(N3CCN(C(=O)c4cccs4)CC3)nc2c1,-12,10,12,-3,40*,3441,-3,-10,-5
Cc1[nH]c(=O)[nH]c(=O)c1S(=O)(=O)Nc1ccc(F)c(Cl)c1,33*,8,-1,-2,-6,3421,0,0,2
O=C(O)CC1(CC(=O)Nc2ccc(C(F)(F)F)cc2)CCCC1,4,-3,2,2,40*,4111,1,-2,2
CCOC(=O)c1cnn(CCOC(=O)C(C)(C)C)c1NC(=O)C(C)(C)C,-25,2,4,36*,43*,9307,0,-2,-3
CCOc1ccc(CN2CCSCC2)cc1,4,9,1,-1,-2,3063,nt,nt,nt
CC(C)[C@H](NC(=O)c1ccco1)C(=O)OCC(=O)Nc1ccc(Cl)c(S(=O)(=O)N(C)C)c1,-5,-4,0,0,-5,4172,nt,nt,nt
N#Cc1ccc(-c2ccco2)nc1SCC(=O)c1ccc(Cl)cc1,41*,7,-7,55*,?,3776,18,-3,12
SMILES,Anthrax LF prot,GDH-TPI counter,Mtb FBA inh,BoNT A protease,BoNT-F LC inh,Autofluor counter,BoNT-A LC CP1,BoNTF LC inh 1,Anthrax LF CP1
N#CC1=C(N)Oc2cc(O)ccc2C1c1ccncc1 (stereo unspecified),-2,16,-3,-1,24,3657,nt,nt,nt
COc1ccccc1NC(=O)c1sc2nc(Cc3ccccc3)cc(C(F)(F)F)c2c1N,16,8,1,30*,12,7395,6,-2,2
O=C(Nc1nc2c(s1)CN(Cc1ccccc1)CC2)c1cccc(S(=O)(=O)N2CCc3ccccc32)c1,30*,11,0,20,5,13649,8,13,6
CCCCNC(=O)N1CCN(C(=O)C2CCCO2)CC1 (stereo unspecified),-1,8,2,0,3,2548,nt,nt,nt
Cc1ccc(C(=O)Nc2scc(-c3ccccc3)c2C(=O)O)cc1,11,4,7,5,36*,3585,0,-4,6
Cc1cc(C)c2oc(C(=O)NC3CCS(=O)(=O)C3)cc(=O)c2c1 (stereo unspecified),-3,10,9,-2,0,5452,nt,nt,nt
Cc1cc2cc(CNC(=O)C(C)Oc3ccccc3)ccc2n1C (stereo unspecified),-10,6,1,90*,-57,2556,4,-4,2
CC(=O)Nc1ccc(C)c([N+](=O)[O-])c1,0,7,0,0,-7,2355,nt,nt,nt
COC(=O)CCSc1cc([N+](=O)[O-])cc2c1c(C1OCCO1)nn2-c1ccccc1,14,10,-4,33*,5,2047,8,0,2
CCC(=O)c1ccc(OCc2ccc(C(=O)OC)cc2)cc1,-1,2,-4,0,-5,2448,nt,nt,nt
CN(/N=C/c1ccncc1)C1=NS(=O)(=O)c2ccccc21,0,21,10,0,5,2588,nt,nt,nt
CCOc1ccc2nc3cc(NCc4ccc(OC)cc4)ccc3c(N)c2c1,-14,8,7,70*,-164,3686,33*,-58,8
COc1ccc(CCNC(=O)CCCc2ccccc2)cc1OC,10,0,-2,2,35*,3365,0,-5,2
COc1ccc(C(=O)Nc2ccc3c(c2)nc2n3CCSC2)cc1,2,-2,-3,7,38*,4353,0,-1,-5
N#C/C(=C\c1ccc(N2CCOCC2)cc1)c1ccccc1,-2,29,4,0,2,2241,nt,nt,nt
Cn1c(=S)c2[nH]c(SCCC(C)(C)C)nc2n(C)c1=O,-2,21,7,1,-2,2932,nt,nt,nt
COc1ccc(/C=N/NC(=O)c2nc(-c3ccccc3)cc(-c3ccccc3)n2)cc1O,-1,18,4,0,3,2654,nt,nt,nt
CCN(CC)c1ccc(C(=S)N2CCN(c3ccccc3)CC2)cc1,-3,23,2,-1,-11,3816,nt,nt,nt
